40 molecules from PubChem BioAssay AID1845225 (National Center for Advancing Translational Sciences (NCATS), 2023) can be followed below.

Structures are written as SMILES. Records with an inconclusive call do not appear. Activity calls are given as the source filed them. The call rests on the fitted dose curve; in most records, active means well fitted curve in the direction sought with a large enough effect; inconclusive means small, poorly fitted or top-dose-only effect, or effect the other way, or another doubt; inactive means no such curve, though single readings can be large or run the other way.

The test in a line: Confirmatory redox qHTS assay for identification of artifact compounds. The settings on record: Amplex Red/HRP redox cycling with DTT, fluorescence; series mostly up to 39 µM. An outline of the steps: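 Amplex Red (25 uM final) and HRP (250 mU/mL final) in HBSS, compound 15 min, then 250 uM DTT final 30 min, room temperature, dark; fluorescence 525/598 nm, normalized to DMSO and 10 uM DA3003, Hill fitted.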
On to `O=C(NNCNNC(=O)c1ccncc1)c1ccncc1`, for which the result was inactive.
As for `O=C(Nc1ccc(C(F)(F)F)cc1)C1(c2cccs2)CCOCC1`, the outcome was inactive.
Turning to `Cc1ccc(NS(=O)(=O)c2ccc3c(c2)CCN(C(=O)C(F)(F)F)C3)cc1C`, the result was inactive.
With `COc1ccc(NC(=O)C(Cc2ccccc2)n2cccc2)c(OC)c1` (stereo not given), the outcome was inactive.
In the case of `COc1ccc(CCNC(=O)c2cc3c(-c4ccc(OC)c(OC)c4)nn(C)c3s2)cc1OC` it was “inactive”; in that of `Cc1cccc(C(=O)NCCc2nc3ccccc3n2CCC(C)C)c1`, “inactive”; in that of `Cc1cc(C(=O)N2CCN(c3cccc(Cl)c3)CC2)c2c(C)nn(-c3ccccc3Cl)c2n1`, “inactive”.
Regarding `Cc1ccc(OCCn2c(CCNC(=O)c3c(F)cccc3F)nc3ccccc32)cc1`, the result was inactive.
On to `CC1CCCCN1CCCNC(=O)Cn1ncc2c3ccccc3n(Cc3ccccc3)c2c1=O` (stereo not given), for which the outcome was inactive.
As to `Cc1ccc(C)c(NC(=O)CN2CCCN(Cc3cccc(Cl)c3)S2(=O)=O)c1`, the molecule was called inactive.
For `COc1ccc(-c2cc(=O)c3ccccc3o2)cc1`, the molecule was called inactive.
Turning to `COc1cc2c(NC3CCN(C)CC3)nc(N3CCN(C)CC3)nc2cc1OCCOCCN(C)C`, the result was inactive.
In the case of `COc1ccc(C2C(C(=O)Nc3ccccc3)=C(C)Nc3c(C(=O)Nc4ccccc4)cnn32)cc1` (stereo not given), the molecule was called inactive.
Next, `Cc1cc(C)cc(NC(=O)CSc2cc(C)[nH]c(=O)n2)c1`: “inactive”; `CCc1ccc(CN(Cc2ccco2)C(=O)c2ccc(OC)cc2)cc1`: “inactive”.
Next, `COc1cccc(CNC(=O)C2Cc3cc(S(=O)(=O)N4CCCCCC4)ccc3N2C(C)=O)c1` (stereo not given): “inactive”.
Take `CCOc1ccc(OCC)c(NS(=O)(=O)c2c(C)[nH]c(=O)[nH]c2=O)c1`: the call was inactive.
In the case of `Cc1cc2c(s1)c1cnn(Cc3cc(F)c(Cl)cc3Cl)c(=O)c1n2C` it was “inactive”.
On to `Nc1ccc(F)cc1F`, for which the result was inactive.
Regarding `Cc1ccc(C)c(C(=O)N2CCC(c3nc4c(nnn4Cc4ccccc4)c(=O)[nH]3)CC2)c1`, the molecule was called inactive.
In the case of `COc1cccc(-c2nc(SCC(=O)Nc3ccc4c(c3)OCO4)c(-c3ccccc3)[nH]2)c1` it was “inactive”.
Next, `O=C(Cn1nc(-c2ccc(Cl)cc2)ccc1=O)NCCc1ccccc1`: “inactive”.
For `COc1cc2c(NC3CCN(C)CC3)nc(N3CCCN(C)CC3)nc2cc1OCCCCC(N)=O`, the molecule was classed as inactive.
In the case of `CC(C)=CCC/C(C)=C/C=O` it was “inactive”; in that of `COc1cc2nc(N3CCCCC3)nc(NC3CCN(Cc4ccccc4)CC3)c2cc1OC`, “inactive”; in that of `CC(=NCc1ccccc1)c1ccccc1O`, “inactive”.
Consider `CCc1ccc(CN2C(=O)c3ccccc3C2C(=O)NCCc2ccc(OC)c(OC)c2)cc1` (stereo not given), for which the outcome was inactive.
Next, `CC(C)Oc1ccc(C(=O)N2CCC(c3nc4ccccc4s3)CC2)cc1`: “inactive”.
On to `CC[C@H](C)CCCCC(=O)N[C@@H](CCN)C(=O)N[C@H](C(=O)N[C@@H](CCN)C(=O)N[C@H]1CCNC(=O)[C@@H]([C@H](C)O)NC(=O)[C@H](CCN)NC(=O)[C@H](CCN)NC(=O)[C@H](CC(C)C)NC(=O)[C@@H](CC(C)C)NC(=O)[C@H](CCN)NC1=O)[C@@H](C)O`, for which the result was inactive.
Regarding `Cc1nc2ccc(S(=O)(=O)N(CC(=O)Nc3ccc(F)cc3F)Cc3ccccc3)cc2s1`, the outcome was inactive.
`COc1cc(O)c(C(CC(=O)N2CCCCC2)c2ccc(C)cc2)c(OC)c1` (stereo not given): the outcome was inactive.
For `O=S(=O)(c1cc(Br)c(Br)s1)N1CCN(c2ccccc2)CC1`, the result was inactive.
Turning to `Clc1ccccc1CNc1ncnc2nc[nH]c12`, the outcome was inactive.
On to `C=C[C@@]1(C)C[C@H](OC(=O)CSC(C)(C)CNC(=O)[C@@H](N)C(C)C)[C@@]2(C)C(C)CC[C@@]3(CCC(=O)[C@@H]32)[C@H](C)[C@H]1O` (stereo not given in full), for which the outcome was inactive.
For `CN1C(C(=O)Nc2ccc(F)cc2F)=CC(c2cccs2)=NS1(=O)=O`, the outcome was inactive.
In the case of `COc1ccc(OC)c(NC(=O)Cn2c(=O)n(CC3CCCO3)c(=O)c3cc(OC)c(OC)cc32)c1` (stereo not given), the call was inactive.
In the case of `COc1ccc(-c2nc(CS(=O)CC(=O)NCCc3ccccc3)c(C)o2)cc1OC` (stereo not given), the outcome was inactive.
`Cc1nc(-c2ccccc2C(C)C)nc(NCc2ccc(-c3cccnc3)cc2)c1C`: the call was inactive.
Take `Cc1ccc(CNC(=O)c2c(-c3ccccc3Cl)noc2C)o1`: the molecule was classed as inactive.
For `CC1(C)S[C@@H]2[C@H](NC(=O)C3(N)CCCCC3)C(=O)N2[C@H]1C(=O)O`, the outcome was inactive.
